Measured values as given in PubChem BioAssay AID623970 (The Scripps Research Institute Molecular Screening Center, 2012).
Values joined by “and” are separate entries in the source; they are usually repeats but may differ in a detail not shown here. Identical values can stand only once. The source holds several records for some structures; these can differ, active in one and inactive in another. Active and inactive are the calls of the source. No stated cut-off is given here; in the data, active means IC50 below about 90 µM; inactive means the rest.

Test: compound-DNA interaction, SYBR readout – biochemical, fluorescence, artefact control for HCV NS3 helicase inhibitor project, late-stage follow-up (AID 623970)
Details: DNA binding, SYBR dye displacement fluorescence

## Cc1ccc2nc(-c3ccc4nc(-c5ccc(NS(=O)(=O)c6ccc(C(F)(F)F)cc6)cc5)sc4c3)sc2c1S(=O)(=O)O
  IC50: 82 µM (active)

## Cc1ccc2nc(-c3ccc(NC(=O)c4ccc(NC(=O)c5ccc(C(F)(F)F)cc5)cc4)cc3)sc2c1S(=O)(=O)O
  IC50: > 100 µM (inactive)

## Cc1ccc2nc(-c3ccc4nc(-c5ccc(NC(=O)Nc6ccc(F)cc6)cc5)sc4c3)sc2c1S(=O)(=O)O
  IC50: 74 µM (active)

## COC(=O)c1ccc(C(=O)Nc2ccc(-c3nc4ccc(-c5nc6ccc(C)c(S(=O)(=O)O)c6s5)cc4s3)cc2)cc1
  IC50: > 100 µM (inactive)

## O=C(CCCCCCC(=O)Nc1ccc(-c2nc3ccccc3[nH]2)cc1)Nc1ccc(-c2nc3ccccc3[nH]2)cc1
  IC50: 14 µM (active)

## Cc1cc2sc(-c3ccc(N)cc3)nc2cc1S(=O)(=O)O
  IC50: > 100 µM (inactive)

## Cc1ccc2nc(-c3ccc4nc(-c5ccc(N)cc5)sc4c3)sc2c1S(=O)(=O)O
  IC50: > 100 µM (inactive) and 23 µM (active)

## Cc1ccc2nc(-c3ccc4nc(-c5ccc(NC(=O)c6ccc(F)cc6)cc5)sc4c3)sc2c1S(=O)(=O)O
  IC50: > 100 µM (inactive)

## Cc1ccc2nc(-c3ccc(NC(=O)c4ccc(NC(=S)Nc5ccccc5)cc4)cc3)sc2c1S(=O)(=O)O
  IC50: > 100 µM (inactive)

## Cc1ccc2nc(-c3ccc4nc(-c5ccc(NC(=O)c6cc(F)cc(C(F)(F)F)c6)cc5)sc4c3)sc2c1S(=O)(=O)O
  IC50: > 100 µM (inactive)

## COc1ccc(S(=O)(=O)Nc2ccc(-c3nc4ccc(-c5nc6ccc(C)c(S(=O)(=O)O)c6s5)cc4s3)cc2)cc1
  IC50: 42 µM (active)

## Cc1ccc2nc(-c3ccc4nc(-c5ccc(NC(=O)c6ccc7ncoc7c6)cc5)sc4c3)sc2c1S(=O)(=O)O
  IC50: 46 µM (active)

## CCN(CC)c1ccc(-c2nc3ccc(C)c(S(=O)(=O)O)c3s2)cc1
  IC50: > 100 µM (inactive)

## Cc1ccc2nc(-c3ccc4nc(-c5ccc(NC(=O)c6c(F)cccc6C(F)(F)F)cc5)sc4c3)sc2c1S(=O)(=O)O
  IC50: 64 µM (active)

## Cc1ccc2nc(-c3ccc4nc(-c5ccc(NC(=O)c6cc(C(F)(F)F)ccc6F)cc5)sc4c3)sc2c1S(=O)(=O)O
  IC50: > 100 µM (inactive)

## Cc1ccc2nc(-c3ccc4nc(-c5ccc(NC(=O)c6ccncc6)cc5)sc4c3)sc2c1S(=O)(=O)O
  IC50: > 100 µM (inactive)

## Cc1ccc2nc(-c3ccc4nc(-c5ccc(NC(=O)c6ccc(N)cc6)cc5)sc4c3)sc2c1S(=O)(=O)O
  IC50: 55 µM (active)

## Cc1ccc2nc(-c3ccc4nc(-c5ccc(NC(=O)Nc6ccccc6)cc5)sc4c3)sc2c1S(=O)(=O)O
  IC50: > 100 µM (inactive)

## Cc1ccc2nc(-c3ccc4nc(-c5ccc6nc(-c7ccc8nc(-c9ccc(N)cc9)sc8c7)sc6c5)sc4c3)sc2c1S(=O)(=O)O
  IC50: 14 µM (active)

## Cc1ccc(C(=O)Nc2ccc(-c3nc4ccc(-c5nc6ccc(C)c(S(=O)(=O)O)c6s5)cc4s3)cc2)cc1
  IC50: > 100 µM (inactive)

## COc1ccc(C(=O)Nc2ccc(-c3nc4ccc(-c5nc6ccc(C)c(S(=O)(=O)O)c6s5)cc4s3)cc2)cc1
  IC50: > 100 µM (inactive)

## Cc1ccc2nc(-c3ccc4nc(-c5ccc(NC(=O)c6cccc(C(F)(F)F)c6)cc5)sc4c3)sc2c1S(=O)(=O)O
  IC50: > 100 µM (inactive)

## Cc1cc(C(O)(c2ccc(Nc3ccccc3)cc2)c2ccc(Nc3ccc(S(=O)(=O)O)cc3)cc2)ccc1N (centres undefined)
  IC50: 17 µM (active)

## Cc1ccc2nc(-c3ccc4nc(-c5ccc(NC(=O)c6ccc(N(C)C)cc6)cc5)sc4c3)sc2c1S(=O)(=O)O
  IC50: > 100 µM (inactive)

## Cc1cc2sc(-c3ccc4nc(-c5ccc(N)cc5)sc4c3)nc2cc1S(=O)(=O)O
  IC50: 32 µM (active)

## Cc1ccc2nc(-c3ccc4nc(-c5ccc(NC(=O)c6ccc7nc(-c8ccc(N)cc8)sc7c6)cc5)sc4c3)sc2c1S(=O)(=O)O
  IC50: 68 µM (active)

## Cc1ccc2nc(-c3ccc4nc(-c5ccc(NC(=O)c6cccc(C(F)(F)F)c6F)cc5)sc4c3)sc2c1S(=O)(=O)O
  IC50: > 100 µM (inactive)

## Cc1ccc2nc(-c3ccc(NC(=O)c4ccc(N)cc4)cc3)sc2c1S(=O)(=O)O
  IC50: > 100 µM (inactive)

## Cc1ccc2nc(-c3ccc4nc(-c5ccc(NC(=O)Nc6ccc(Cl)cc6)cc5)sc4c3)sc2c1S(=O)(=O)O
  IC50: 8 µM (active)

## Cc1ccc2nc(-c3ccc(NC(=O)c4ccc(C(F)(F)F)cc4)cc3)sc2c1S(=O)(=O)O
  IC50: > 100 µM (inactive)

## Cc1ccc2nc(-c3ccc4nc(-c5ccc(NCc6ccccc6)cc5)sc4c3)sc2c1S(=O)(=O)O
  IC50: 27 µM (active)

## Cc1ccc2nc(-c3ccc4nc(-c5ccc(NC(=O)c6ccccc6)cc5)sc4c3)sc2c1S(=O)(=O)O
  IC50: > 100 µM (inactive)

## Cc1ccc2nc(-c3ccc4nc(-c5ccc(NC(=O)c6cc(C(F)(F)F)cc(C(F)(F)F)c6)cc5)sc4c3)sc2c1S(=O)(=O)O
  IC50: 86 µM (active)

## Cc1ccc2nc(-c3ccc4nc(-c5ccc(NC(=O)c6cc(F)ccc6C(F)(F)F)cc5)sc4c3)sc2c1S(=O)(=O)O
  IC50: > 100 µM (inactive)
